# Reference: PubChem BioAssay (NCI)
# About 79,000 compounds went through this panel and 15% of them were active in at least one assay; those are over-represented in the sample as a whole. A number with no mark means an inactive call. Calls of active or inactive are those of the source. Cut-off read from the data, not from the text of the source: active = growth inhibition above about 70%; inactive = the rest.
# Columns and labels:
# [1] = NCI Yeast Anticancer Drug Screen. Data for the rad52 strain (AID 147);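 note: 0% = growth of vehicle-treated control cultures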; conditions: S. cerevisiae rad52 mutant growth inhibition, active compounds read high
# Method in brief: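 Vehicle-treated cultures served as the reference for growth inhibition of compound-exposed yeast bearing a DNA repair mutation.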
# [2] = NCI Yeast Anticancer Drug Screen. Data for the wt1 strain (AID 149);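 note: 0% = growth of vehicle-treated wt1 cultures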; conditions: S. cerevisiae wt1 strain (SPY 50644) growth inhibition, active compounds read high
# Method in brief: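 wt1 strain grown with compound or vehicle; inhibition taken from the growth difference.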
# [3] = NCI Yeast Anticancer Drug Screen. Data for the rad50EPP+ strain (AID 151);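 note: 0% = growth of vehicle-treated control cultures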; conditions: S. cerevisiae rad50 mutant strain, active compounds read high
# Method in brief: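 In this screen, rad50EPP+ yeast were exposed to compounds. Growth inhibition was scored against vehicle-treated controls.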
# [4] = NCI Yeast Anticancer Drug Screen. Data for the mgt1 strain (AID 153); conditions: S. cerevisiae mgt1 mutant growth inhibition, active compounds read high
# Method in brief: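 mgt1 strain exposed; growth vs vehicle control recorded as inhibition.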
# [5] = NCI Yeast Anticancer Drug Screen. Data for the rad50 strain (AID 155);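 note: 0% = growth of vehicle-only cultures of the same strain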; conditions: S. cerevisiae rad50 strain growth inhibition, active compounds read high
# Method in brief: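 DNA repair mutant yeast, compound exposure, growth read-out; inhibition is taken relative to vehicle.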
# [6] = NCI Yeast Anticancer Drug Screen. Data for the mec2-1 strain (AID 157); conditions: S. cerevisiae mec2-1 strain, active compounds read high
# Method in brief: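 Vehicle-treated cultures served as reference for growth inhibition of compound-exposed mec2-1 yeast.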
# [7] = NCI Yeast Anticancer Drug Screen. Data for the rad14 strain (AID 159);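 note: 0% = growth of vehicle-treated control cultures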; conditions: S. cerevisiae rad14 strain growth inhibition, active compounds read high
# Method in brief: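 DNA repair-defective yeast, compound-exposed; % growth inhibition derived by comparison with vehicle-treated controls.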
# [8] = NCI Yeast Anticancer Drug Screen. Data for the sgs1 mgt1 strain (AID 161);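 note: 0% = growth of cultures given vehicle only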; conditions: S. cerevisiae sgs1 mgt1 strain, active compounds read high
# Method in brief: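 Mutant yeast exposed to compound; growth scored against vehicle-only wells.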
# [9] = NCI Yeast Anticancer Drug Screen. Data for the CLN2oe strain (AID 163);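 note: 0% = growth of vehicle-only control cultures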; conditions: S. cerevisiae CLN2oe strain, active compounds read high
# Method in brief: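 Inhibition relative to vehicle-treated yeast is reported. Cells: strain with genetic alteration in cell-cycle control, grown with compound.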
# [10] = NCI Yeast Anticancer Drug Screen. Data for the cln2 rad14 strain (AID 165);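 note: 0% = growth equal to vehicle treated cultures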; conditions: S. cerevisiae cln2 rad14 strain, active compounds read high
# Method in brief: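 Each compound was tested on cln2 rad14 yeast. Inhibition of growth was calculated against vehicle-exposed controls.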
# [11] = NCI Yeast Anticancer Drug Screen. Data for the bub3 strain (AID 167); conditions: S. cerevisiae bub3 mutant strain, active compounds read high
# Method in brief: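 In this screen, a yeast mutant lacking normal mitotic checkpoint function is challenged with compound. Relative growth versus vehicle gives the inhibition value.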
# [12] = NCI Yeast Anticancer Drug Screen. Data for the wt2 strain (AID 169);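 note: 0% = growth of vehicle-treated yeast cultures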; conditions: S. cerevisiae wt2 strain growth inhibition, active compounds read high
# Method in brief: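 Inhibition of yeast growth was determined after compound treatment, normalised to controls receiving only vehicle.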
# [13] = NCI Yeast Anticancer Drug Screen. Data for the mlh1 strain (AID 171);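 note: 0% = growth of vehicle-treated control cultures of the same strain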; conditions: S. cerevisiae mlh1 strain growth inhibition, active compounds read high
# Method in brief: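 Vehicle-normalised growth inhibition of a repair- or checkpoint-altered yeast strain following compound treatment.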
# [14] = NCI Yeast Anticancer Drug Screen. Data for the sgs1 strain (AID 173);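 note: 0% = growth of vehicle-only control cultures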; conditions: S. cerevisiae sgs1 mutant, active compounds read high
# Method in brief: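 Screen format: yeast with repair or checkpoint alterations, compound exposure, growth read relative to vehicle.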
# [15] = NCI Yeast Anticancer Drug Screen. Data for the mlh1 rad18 strain (AID 175); conditions: S. cerevisiae mlh1 rad18 strain growth inhibition, active compounds read high
# Method in brief: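 Vehicle-treated cultures served as the reference for growth inhibition in a yeast strain carrying DNA damage repair alterations exposed to each compound.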
# [16] = NCI Yeast Anticancer Drug Screen. Data for the rad18 strain (AID 177); conditions: S. cerevisiae rad18 mutant growth inhibition, active compounds read high
# Method in brief: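 Test articles were incubated with altered yeast defective in DNA damage repair. Results are given as inhibition of growth versus vehicle.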
# [17] = at 5.0 µM (retest, dose inferred, filed as 0.5)
# [18] = at 50.0 µM (retest, dose inferred, filed as 5.0)
compound,measurement,setting,value
Cc1cc[n+](C2=C(Nc3cccc(C(F)(F)F)c3)C(=O)c3ccccc3C2=O)cc1,growth inhibition,[1]; at 1.2 µM,5%
same,growth inhibition,[1]; at 3.7 µM,5%
same,growth inhibition,[1]; at 11.0 µM,7%
same,growth inhibition,[1]; at 33.0 µM,21%
same,growth inhibition,[1]; at 100.0 µM,55%
same,growth inhibition,[2]; at 1.2 µM,0%
same,growth inhibition,[2]; at 3.7 µM,2%
same,growth inhibition,[2]; at 11.0 µM,4%
same,growth inhibition,[2]; at 33.0 µM,7%
same,growth inhibition,[2]; at 100.0 µM,12%
same,growth inhibition,[3]; at 1.2 µM,7%
same,growth inhibition,[3]; at 3.7 µM,9%
same,growth inhibition,[3]; at 11.0 µM,12%
same,growth inhibition,[3]; at 33.0 µM,29%
same,growth inhibition,[3]; at 100.0 µM,30%
same,growth inhibition,[4]; at 1.2 µM,-1%
same,growth inhibition,[4]; at 3.7 µM,0%
same,growth inhibition,[4]; at 11.0 µM,1%
same,growth inhibition,[4]; at 33.0 µM,10%
same,growth inhibition,[4]; at 100.0 µM,12%
same,growth inhibition,[5]; at 1.2 µM,2%
same,growth inhibition,[5]; at 3.7 µM,3%
same,growth inhibition,[5]; [17],10%
same,growth inhibition,[5]; at 11.0 µM,8%
same,growth inhibition,[5]; at 33.0 µM,34%
same,growth inhibition,[5]; [18],80% (active)
same,growth inhibition,[5]; at 50.0 µM,86.8% (active)
same,growth inhibition,[5]; at 100.0 µM,59%
same,growth inhibition,[6]; at 1.2 µM,1%
same,growth inhibition,[6]; at 3.7 µM,4%
same,growth inhibition,[6]; [17],8%
same,growth inhibition,[6]; at 11.0 µM,-17%
same,growth inhibition,[6]; at 33.0 µM,-14%
same,growth inhibition,[6]; [18],36%
same,growth inhibition,[6]; at 50.0 µM,68.2%
same,growth inhibition,[6]; at 100.0 µM,10%
same,growth inhibition,[7]; at 1.2 µM,0%
same,growth inhibition,[7]; at 3.7 µM,-8%
same,growth inhibition,[7]; at 11.0 µM,-5%
same,growth inhibition,[7]; at 33.0 µM,0%
same,growth inhibition,[7]; at 100.0 µM,14%
same,growth inhibition,[8]; [17],6%
same,growth inhibition,[8]; [18],39%
same,growth inhibition,[8]; at 50.0 µM,62%
same,growth inhibition,[9]; at 1.2 µM,3%
same,growth inhibition,[9]; at 3.7 µM,4%
same,growth inhibition,[9]; at 11.0 µM,6%
same,growth inhibition,[9]; at 33.0 µM,-3%
same,growth inhibition,[9]; at 100.0 µM,-4%
same,growth inhibition,[10]; [17],6%
same,growth inhibition,[10]; [18],-4%
same,growth inhibition,[10]; at 50.0 µM,46.4%
same,growth inhibition,[11]; at 1.2 µM,4%
same,growth inhibition,[11]; at 3.7 µM,5%
same,growth inhibition,[11]; [17],1%
same,growth inhibition,[11]; at 11.0 µM,9%
same,growth inhibition,[11]; at 33.0 µM,13%
same,growth inhibition,[11]; [18],49%
same,growth inhibition,[11]; at 50.0 µM,46.8%
same,growth inhibition,[11]; at 100.0 µM,44%
same,growth inhibition,[12]; at 1.2 µM,1%
same,growth inhibition,[12]; at 3.7 µM,1%
same,growth inhibition,[12]; at 11.0 µM,3%
same,growth inhibition,[12]; at 33.0 µM,8%
same,growth inhibition,[12]; at 100.0 µM,12%
same,growth inhibition,[13]; at 1.2 µM,3%
same,growth inhibition,[13]; at 3.7 µM,-2%
same,growth inhibition,[13]; at 11.0 µM,1%
same,growth inhibition,[13]; at 33.0 µM,1%
same,growth inhibition,[13]; at 100.0 µM,10%
same,growth inhibition,[14]; at 1.2 µM,0%
same,growth inhibition,[14]; at 3.7 µM,-1%
same,growth inhibition,[14]; at 11.0 µM,0%
same,growth inhibition,[14]; at 33.0 µM,3%
same,growth inhibition,[14]; at 100.0 µM,16%
same,growth inhibition,[15]; [17],3%
same,growth inhibition,[15]; [18],3%
same,growth inhibition,[15]; at 50.0 µM,61.9%
same,growth inhibition,[16]; at 1.2 µM,2%
same,growth inhibition,[16]; at 3.7 µM,-1%
same,growth inhibition,[16]; at 11.0 µM,3%
same,growth inhibition,[16]; at 33.0 µM,2%
same,growth inhibition,[16]; at 100.0 µM,5%
[O-][n+]1c2cccc(O)c2[n+]([O-])c2cccc(O)c21,growth inhibition,[1]; at 1.2 µM,23%
same,growth inhibition,[1]; at 3.7 µM,57%
same,growth inhibition,[1]; at 11.0 µM,89% (active)
same,growth inhibition,[1]; at 33.0 µM,93% (active)
same,growth inhibition,[1]; at 100.0 µM,95% (active)
same,growth inhibition,[2]; at 1.2 µM,2%
same,growth inhibition,[2]; at 3.7 µM,2%
same,growth inhibition,[2]; at 11.0 µM,7%
same,growth inhibition,[2]; at 33.0 µM,10%
same,growth inhibition,[2]; at 100.0 µM,15%
same,growth inhibition,[3]; at 1.2 µM,25%
same,growth inhibition,[3]; at 3.7 µM,63%
same,growth inhibition,[3]; at 11.0 µM,89% (active)
same,growth inhibition,[3]; at 33.0 µM,94% (active)
same,growth inhibition,[3]; at 100.0 µM,96% (active)
same,growth inhibition,[4]; at 1.2 µM,3%
same,growth inhibition,[4]; at 3.7 µM,10%
same,growth inhibition,[4]; at 11.0 µM,8%
same,growth inhibition,[4]; at 33.0 µM,2%
same,growth inhibition,[4]; at 100.0 µM,18%
same,growth inhibition,[5]; at 1.2 µM,24%
same,growth inhibition,[5]; at 3.7 µM,55%
same,growth inhibition,[5]; [17],15%
same,growth inhibition,[5]; at 11.0 µM,85% (active)
same,growth inhibition,[5]; at 33.0 µM,92% (active)
same,growth inhibition,[5]; [18],95% (active)
same,growth inhibition,[5]; at 50.0 µM,86.4% (active)
same,growth inhibition,[5]; at 100.0 µM,95% (active)
same,growth inhibition,[6]; at 1.2 µM,3%
same,growth inhibition,[6]; at 3.7 µM,9%
